TRHR enhancer: TRH receptor (human) allosteric enhancement; P34981; TRHR cells, fluo-8 calcium fluorescence, EC20 TRH enhancement; enhancement, % at 2 µM; actives 0.66% (n = 360,000); AID 493056; in the data active = enhancement above about 30%; also: 0% is about no effect
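Enhancer read-out: after compound pinning and an initial kinetic agonist-mode read, an EC20 of TRH (10 nM final) was injected and fluo-8 calcium signal (Ex 480/Em 530) followed at 1 s/cycle for 100 cycles in TRHR-expressing cells.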
TRHR ag: activates the human TRH receptor; TRHR cells, calcium flux fluo-8, FDSS agonist mode; activation, % at 2 µM; actives 0.18% (n = 360,000); AID 493084; also: 0% is about no effect
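Fluo-8-loaded TRHR cells; 10 s baseline, compound added, kinetic Ca2+ fluorescence read 1/s, agonist mode.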
D1 ag: human D1 receptor agonism. HEK293 T-REx D1 cells, calcium flux, agonist mode. activation, % at 2 µM. P21728. actives 1% (n = 360,000); also: 0% is about no effect
Target sequence (P21728 whole entry, looked up): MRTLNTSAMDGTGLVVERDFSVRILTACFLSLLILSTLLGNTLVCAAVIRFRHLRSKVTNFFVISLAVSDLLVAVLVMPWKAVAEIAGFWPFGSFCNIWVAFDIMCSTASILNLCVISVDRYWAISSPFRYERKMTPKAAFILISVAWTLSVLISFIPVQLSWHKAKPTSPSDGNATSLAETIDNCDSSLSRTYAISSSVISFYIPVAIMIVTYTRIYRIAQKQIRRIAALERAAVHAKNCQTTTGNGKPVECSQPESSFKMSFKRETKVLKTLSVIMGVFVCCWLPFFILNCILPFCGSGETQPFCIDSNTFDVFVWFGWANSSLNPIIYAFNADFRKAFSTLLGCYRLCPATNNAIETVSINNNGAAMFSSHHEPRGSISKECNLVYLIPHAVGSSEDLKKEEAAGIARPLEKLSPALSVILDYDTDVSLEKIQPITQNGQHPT
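Tetracycline-induced HEK293 TREx D1 cells, force-coupled to calcium signalling, were dye-loaded with a no-wash calcium kit. Compound was pin-added after a 10 s baseline. Fluorescence was read kinetically at 1 cycle/s for 180 s, with calcium rises flagged as agonism.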
D1 potentiator: enhances dopamine response at the human D1 receptor. actives 0.036% (n = 360,000). HEK293 TREx D1 cells, calcium flux, dopamine EC20 potentiation. potentiation, % at 10 µM; in the data active = potentiation above about 30%; also: 0% is about no effect
D1 antag: blocks dopamine activation of the human D1 receptor. P21728. HEK293 TREx D1 cells, calcium flux, dopamine EC80; active compounds read low. activity change, negative = inhibition, % at 10 µM. actives 3.2% (n = 360,000); in the data active = activity change below about -30%; also: % is scaled to controls: 0 for no effect and ±100 for the full control effect
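Cells carrying a force-coupled, tetracycline-inducible human D1 receptor report calcium flux. Each well gets a 10 s baseline, compound with 180 s monitoring, then an EC80 dopamine stimulus with a second 180 s kinetic read.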
The depositor's hits bear a star; . = not tested or not shown; ! = a repeat was not active. Compounds with a hit are over-represented: about 4.6% of the library has one in this group of screens. Rule as the data show it, unless noted: active = activation above about 30%; inactive = the rest.

SMILES | TRHR enhancer | TRHR ag | D1 ag | D1 potentiator | D1 antag
CCN(CC)c1ccc(C=Nc2ccc(OC)c(S(=O)(=O)N3CCOCC3)c2)c(O)c1 | 2.1 | -2.6 | 0.7 | -8.4 | -32.5*
Cc1nn(-c2ccccc2)c(-n2cccc2)c1C(=O)NCc1ccccc1Cl | -6.5 | 1.9 | 23.5 | -4.1 | -8.2
CC(C)(C)c1ccc(-n2nc(C#N)c(Cl)cc2=O)cc1 | -19.5 | 1.9 | 1.1 | -4.8 | -40.8*
COc1ccc(Cl)cc1NC(=S)N1CCN(c2ccccn2)CC1 | 32.4* | 0.1 | -0.3 | -0.5 | 2.7
COc1ccc(CCNC(=O)CN(c2ccccc2OC)S(=O)(=O)c2ccc(C)cc2)cc1 | -5.1 | 0.2 | 37.1*! | 5.4 | -36.0*!
CCOc1ccc(Cn2nnc(C(=O)NCCc3ccccc3)c2N)cc1 | 1.4 | 0.1 | 6.0 | . | -9.7
COc1ccc(C(=O)NCC(c2ccco2)S(=O)(=O)c2cccs2)cc1 (stereo not given) | -5.3 | 0.2 | -0.5 | -3.2 | .
COc1ccc(OC)c(CNc2ncc(-c3ccc(Cl)cc3)n2C)c1 | -0.1 | -1.5 | -1.1 | -5.0 | 4.4
NC(=O)/C(N=Nc1ccccc1)=N/Nc1ccccc1 | -1.9 | 0.4 | 0.7 | -13.4 | -54.5*
Cc1nnc2ccc(N3CCN(C(=O)c4ccccc4)CC3)nn12 | 0.2 | 0.1 | 0.4 | -1.6 | -61.6*
S=c1[nH]nc(-c2cccnc2)n1-c1ccc2c(c1)OCCO2 | 1.8 | 0.6 | 2.5 | -2.0 | -46.2*
CCOc1ccccc1NC(=O)CCc1c(C)nc2c(c(C)nn2-c2ccccc2)c1C | -2.5 | 0.8 | 0.7 | 2.9 | 3.1
Cc1cc(CNC(=O)c2cccc([N+](=O)[O-])c2C)c2ccccc2n1 | 4.0 | 0.3 | 26.5 | -7.5 | -45.7*
C=CCOC(=O)/C(=C\c1ccccc1)NC(=O)c1ccco1 | 7.0 | 0.1 | 3.4 | -4.0 | -43.1*
COCCCn1c(SCC(=O)NCc2ccccc2)nc2c(sc3ccccc32)c1=O | -2.8 | 0.3 | 5.9 | -2.9 | -39.5*
COc1ccc(NC(=O)CCC(=O)c2ccc(C(C)C)cc2)cc1 | 4.1 | 0.6 | 2.2 | -4.9 | -13.5
Cc1nc(SCCOc2ccccc2)[nH]c(=O)c1Cc1ccccc1 | 2.2 | 0.4 | 0.9 | -2.2 | -0.2
COc1ccccc1NS(=O)(=O)c1cccc(NC(=O)Nc2ccccc2)c1 | -5.1 | -0.7 | 7.5 | -13.2 | -33.2*
CCc1nn2c(=O)c(S(=O)(=O)Nc3ccc(OC)c(Cl)c3)c(C)nc2s1 | -1.7 | 0.9 | 11.0 | -1.8 | 5.9
O=C(NCc1ccccc1)C1CCN(c2ncnc3c2nc2n3CCCCC2)CC1 | 3.7 | -0.4 | -0.5 | -2.9 | -32.6*
CC(=O)N1c2c(cc(Br)cc2S(=O)(=O)N2CCN(c3cccc(Cl)c3)CC2)CC1C (stereo not given) | 0.1 | 0.6 | 3.0 | 0.0 | -3.0
COc1cc(OC)c(NC(=O)N2CCc3cc(S(=O)(=O)N4CCC(C)CC4)ccc32)cc1Cl | 17.1 | 0.8 | 2.7 | -0.2 | -2.1
N#CC1=C(N)NC(SCc2ccccc2)=C(C#N)C12CCCCC2 | -6.8 | -0.4 | 18.6 | -0.6 | -36.2*
C=C1CCC2[C@](C)(CO)[C@H](O)CC[C@@]2(C)[C@@H]1/C=C/C1=CCOC1=O (stereo not given in full) | -0.7 | 1.1 | 2.5 | -6.0 | -65.8*
COc1ccc(N2CCN(C(=O)c3c(Cl)cnn3C)CC2)cc1 | -4.8 | 0.2 | 5.9 | -5.2 | -57.7*
SMILES | TRHR enhancer | TRHR ag | D1 ag | D1 potentiator | D1 antag
CCCC(=O)NC1CC(=O)N(c2ccc3c(c2)OCCO3)C1 (stereo not given) | -3.7 | 0.3 | 0.5 | -0.1 | .
COc1ccccc1Nc1nc2c(S(=O)(=O)c3ccc(C(C)C)cc3)nnn2c2ccsc12 | 37.1* | -0.4 | 4.0 | -5.1 | 3.8
COC(=O)c1c(C)sc(-c2c(-c3cccc(Cl)c3)[nH]c3c2c(=O)[nH]c(=O)n3C)c1O | -1.5 | 36.4* | 62.2* | -1.4 | 5.1
CC1CCN(S(=O)(=O)c2nnc(NC(=O)c3cccc(Br)c3)s2)CC1 | -1.3 | 0.2 | 0.7 | 0.3 | 10.3
COc1ccc(-c2cc(C)nc3c(-c4ccc(OC)c(OC)c4)c(C)nn23)cc1 | -12.1 | -2.2 | -0.2 | -2.9 | -9.4
CCCOc1ccc(N2C(=O)CC(N3CCC(O)(c4cccc(C(F)(F)F)c4)CC3)C2=O)cc1 (stereo not given) | -1.3 | 0.0 | 2.3 | 0.7 | -32.4*
CCOc1ccc(CCNC(=O)CCCc2nnc3n(CC)c(=O)c4sccc4n23)cc1OCC | -1.2 | -0.1 | 1.1 | -0.9 | -13.5
COc1ccc(OCC(O)CNC(=O)Nc2cc(F)ccc2C)cc1 (stereo not given) | 2.6 | -0.1 | -1.2 | -6.7 | -40.9*
CC(=O)[C@@]1(O)CC[C@H]2[C@@H]3C[C@H](C)C4=CC(=O)C=C[C@]4(C)[C@@]3(F)[C@@H](O)C[C@@]21C | 2.6 | 13.2 | 2.0 | -5.8 | -59.3*
Cn1ccnc1SCC(=O)Nc1cccc2ccccc12 | -7.5 | -0.4 | 1.8 | -6.7 | -34.4*
Cc1ccccc1CCNC(=O)c1ccc2c(c1)nc1n2CCCCC1 | -3.1 | -0.6 | -0.6 | -0.5 | 10.2
CCc1cc2c(cc3c(=O)n(CC(=O)NC(C)C)nc(CC)n32)s1 | 16.9 | 0.0 | -1.1 | -4.8 | -8.9
O=C(CN1CCN(C(=O)c2cccc(S(=O)(=O)N3CCCC3)c2)CC1)Nc1cccc(F)c1 | -4.2 | -0.2 | 3.1 | -4.3 | -33.0*
COC(=O)c1ccc2c(=O)n(CCc3ccc(S(N)(=O)=O)cc3)c(SCC(=O)C(C)(C)C)nc2c1 | 7.8 | 0.1 | 0.6 | -1.5 | -6.7
C=C[C@@H]1c2cc(C)ccc2N(S(=O)(=O)c2ccc(C)cc2)[C@H](c2ccccc2C(F)(F)F)C1(C#N)C#N | -6.2 | 0.7 | 1.3 | -2.9 | -35.2*
Cc1cc(C)cc(N(CCC#N)C(=O)CSC2=Nc3ccccc3C3CC=NN23)c1 (stereo not given) | 33.6* | 0.5 | 3.3 | -1.3 | 11.0
CCOc1ccc(CNC(=O)c2ccc(Sc3ccc(C)cc3)c(N)c2)cc1OC | -4.7 | -0.2 | 1.5 | -1.9 | -28.2
Oc1ccc(/C=N/N(c2ccccc2)c2ccccc2)cc1O | -8.8 | 1.1 | 2.4 | 1.0 | -38.3*
COC(=O)c1ccccc1NS(=O)(=O)c1ccc(NC(C)=O)cc1 | 1.7 | 2.2 | 4.3 | 1.3 | -1.9
O=C(NC(=S)NNC(=O)c1ccco1)c1ccc(Br)cc1 | -4.8 | 1.1 | 47.2* | -3.2 | 5.4
O=C(Cc1ccc2c(c1)OCCO2)N1CCN(S(=O)(=O)c2cccs2)CC1 | -2.8 | -0.1 | 15.2 | -12.2 | -34.9*
CCCCCCC1CCC(C(=O)Nn2c(C)nc3ccccc3c2=O)CC1 (stereo not given) | -2.2 | 2.0 | 1.7 | -2.2 | 8.0
N=c1c2c(-c3ccccc3)c(-c3ccccc3)n(Cc3ccco3)c2ncn1CCO | -4.1 | 0.3 | 2.1 | -4.2 | 26.8
O=C(c1ccccc1)c1ccc(N2CCNCC2)cc1 | -1.2 | 3.5 | 7.2 | -16.4 | -74.5*
CNC(=S)N(Cc1cccs1)Cc1cc2cc(OC)ccc2[nH]c1=O | -0.2 | -1.4 | 5.2 | -1.4 | 7.9

High-throughput results from PubChem.
